Screening results: PubChem, National Center for Advancing Translational Sciences (NCATS)
An excerpt weighted towards active compounds, which were near 10% of everything screened.
G9a inh – G9a (human) methyltransferase inhibition. Q96KQ7. G9a H3K9 monomethylation, AlphaScreen, 2 h. Potency, µM (top dose mostly 102 µM), for the others: at the highest dose activity, negative = inhibition, hits mostly inhibitors. 8.8% of 350,000 active; also: % is scaled to controls: 0 for no effect and ±100 for the full control effect; nearly all actives have a fitted effect of over 75% in size
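AlphaScreen detection with an anti-monomethyl H3K9 antibody quantified product after a 2 h room-temperature reaction containing 500 nM biotinylated H3K9 peptide, 20 µM SAM and 20 nM enzyme, which had been preincubated 15 min with compound.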
L3MBTL1 inh – blocks human L3MBTL1; Q9Y468; AlphaScreen L3MBTL1–H3K9me1 peptide binding; Potency, µM (highest dose often 57.1 µM), for inactives: at the highest dose activity, negative = inhibition, actives largely listed as inhibitors; 0.66% of 230,000 active; also: % is scaled to controls: 0 for no effect and ±100 for the full control effect; nearly all actives have a fitted effect of over 60% in size
Target sequence (Q9Y468 whole entry, looked up): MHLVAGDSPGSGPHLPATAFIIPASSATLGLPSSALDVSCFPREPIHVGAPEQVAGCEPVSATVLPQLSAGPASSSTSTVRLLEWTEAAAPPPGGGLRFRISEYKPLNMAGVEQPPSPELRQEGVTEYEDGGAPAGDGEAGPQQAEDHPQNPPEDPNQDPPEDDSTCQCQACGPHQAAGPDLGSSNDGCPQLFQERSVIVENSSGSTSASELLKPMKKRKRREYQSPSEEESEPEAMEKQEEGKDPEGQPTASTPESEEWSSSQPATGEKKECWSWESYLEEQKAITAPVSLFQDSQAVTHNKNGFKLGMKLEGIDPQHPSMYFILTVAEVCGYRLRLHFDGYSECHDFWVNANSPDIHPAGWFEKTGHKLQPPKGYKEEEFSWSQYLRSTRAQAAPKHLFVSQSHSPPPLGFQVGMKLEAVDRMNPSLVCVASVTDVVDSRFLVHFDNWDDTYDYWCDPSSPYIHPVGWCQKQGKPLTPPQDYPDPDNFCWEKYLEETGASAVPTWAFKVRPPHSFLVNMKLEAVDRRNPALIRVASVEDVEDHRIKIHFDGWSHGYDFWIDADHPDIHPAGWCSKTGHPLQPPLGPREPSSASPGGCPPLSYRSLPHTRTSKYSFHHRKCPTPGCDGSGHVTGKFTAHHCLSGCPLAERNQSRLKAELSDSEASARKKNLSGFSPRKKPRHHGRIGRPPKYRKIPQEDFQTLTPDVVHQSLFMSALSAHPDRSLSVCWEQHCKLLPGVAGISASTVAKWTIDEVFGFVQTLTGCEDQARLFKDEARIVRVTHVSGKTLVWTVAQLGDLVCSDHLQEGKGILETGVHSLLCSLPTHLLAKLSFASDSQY
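AlphaScreen proximity signal between nickel-chelate acceptor and streptavidin donor beads (final 10 ug/mL) reports binding of 50 nM L3MBTL1 to 75 nM biotin-H3 K9me1 peptide; complex incubated with compounds 30 min at room temperature; cefsulodin titration as control.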
JMJD2A Tudor – blocks the human JMJD2A Tudor domain | Potency, µM (series often up to 114 µM), inactives show top-dose activity change, negative = inhibition, usual class: inhibitors | O75164 | AID 504339 | 4.4% of 390,000 active | AlphaScreen JMJD2A-Tudor / H3K4me3 peptide binding; also: % is scaled to controls: 0 for no effect and ±100 for the full control effect; nearly all actives have a fitted effect of over 50% in size
GLS inhibitor – inhibitors of human glutaminase (GLS) | O94925 | GLS enzymatic activity, qHTS titration | Potency, µM (doses to about 45.5 µM), for inactives: at the highest dose activity change, negative = inhibition, usual class: inhibitors | 0.21% of 410,000 active | AID 624170; also: % is scaled to controls: 0 for no effect and ±100 for the full control effect
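Compounds were pin-transferred onto hKGA, after which L-glutamine (1 mM solution) and a detection mix of glutamate oxidase, HRP and Amplex Red were added. Initial and 30 min RT fluorescence reads were collected.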
BAZ2B inh – inhibitors of human BAZ2B bromodomain | Q9UIF8 | AlphaScreen BAZ2B-H3K14Ac peptide displacement | Potency, µM (titrated, usually from 114 µM), inactives show at the highest dose activity change, negative = inhibition, hits mostly inhibitors | 4.4% of 360,000 active; also: % is scaled to controls: 0 for no effect and ±100 for the full control effect; nearly all actives have a fitted effect of over 60% in size
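AlphaScreen luminescence quantifies BAZ2B engagement of H3K14Ac peptide; the protein and biotinylated peptide are both at 50 nM final, buffer PBS pH 7.4 with 0.01% Tween-20, all steps at room temperature.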
HP1b binding inh – inhibitors of HP1-beta chromodomain binding to methylated histone tails; P83916; AlphaScreen HP1-beta / biotin-H3K9me3 peptide binding; Potency, µM (doses to about 114 µM), for inactives: top-dose activity change, negative = inhibition, hits mostly inhibitors; 0.56% of 390,000 active; also: nearly all actives have a fitted effect of over 70% in size
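Compound inhibition of the preformed complex between 50 nM HP1-beta and 50 nM biotinylated H3K9me3 peptide was read by AlphaScreen. Buffer was PBS pH 7.4 with 0.01% Tween-20. Incubations ran 30 min at room temperature, with 10 ug/mL donor/acceptor beads.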
* hit, by the source's call; ? = inconclusive; . = no result given; [ ] = remark or other dose. Calls follow the shape of the dose curve; as a rule, active = well fitted curve in the direction sought with a large enough effect; inconclusive = small, poorly fitted or top-dose-only effect, or another doubt; inactive = no such curve, though single readings can be large; an effect the other way counts as inactive or inconclusive. Potency is read from the fitted curve at half-maximal effect.

SMILES	G9a inh	L3MBTL1 inh	JMJD2A Tudor	GLS inhibitor	BAZ2B inh	HP1b binding inh
CCN1CCN(C(=O)c2ccc3c(c2)N(Cc2ccc(Cl)cc2)C(=O)c2ccccc2S3=O)CC1 (stereo not given)	-45.6%[59 µM]	.	-18.9%	0.6%	-20.8%	11.8%
Cc1ccc(C)c(-c2cc(C(=O)NNC(=S)NCC(C)C)c3ccccc3n2)c1	10µM*	-10.3%	-19.9%	55.3%	-4.1%	-9.4%
CCCN(CCC)c1cc(C)nc2nc(-c3ccc(Cl)cc3)nn12	5.0%[59 µM]	.	-5.3%	-1.4%	0.4%	32.9%
Cc1ccc(-c2csc3ncn(-n4c(C)ccc4C)c(=O)c23)o1	10µM*	-3.0%	?	-3.8%	?	-6.1%
COCCOCC(O)CN1CCN(c2ccccc2)CC1 (stereo not given)	?	.	12.6µM*	39.0%	50.1µM*	-25.6%
COc1ccc(Cl)c2sc(N(CCN(C)C)C(=O)CCS(=O)(=O)c3ccc(C)cc3)nc12	10µM*	0.3%	-24.9%	1.0%	-9.3%	1.6%
C=CCNC1=C(Cl)C(=O)c2ccccc2C1=O	39.8µM*	?	44.7µM*	7.0%	31.6µM*	50.1µM*
Cc1ccc2c(=O)cc(C(=O)Nc3c(C(=O)Nc4cccc(Cl)c4)oc4ccccc34)oc2c1	13.5%[59 µM]	.	-13.9%	0.8%	0.0%	15.7%
CCc1nnc(NC(=O)c2cc(-c3ccc(C)o3)nc3ccccc23)s1	?	-8.3%	89.1µM*	18.8%	-20.1%	8.3%
COc1cccc(/C=N/Nc2ncnc(Cl)c2N)c1O	53.9%[59 µM]	20µM*	-26.8%	20.0%	7.94µM*	31.7%
O=C(CNC(=O)c1ccc(-c2ccccc2)cc1)OC(C(=O)Nc1cc(C(F)(F)F)ccc1Cl)c1ccccc1 (stereo not given)	.	.	-7.5%	.	.	.
CSc1ccccc1NC(=O)C1=CC(c2cccs2)=NS(=O)(=O)N1C	35.5µM*	-6.1%	?	3.9%	-37.5%	-4.2%
Cc1ccc(NC(=S)Nc2cccc(-c3n[nH]c(=S)o3)c2)cc1	50.1µM*	-3.3%	-27.7%	13.7%	?	-19.1%
CCC(CC)c1nnc(NC(=O)c2cc(-c3ccccc3)nc3ccccc23)s1	44.7µM*	1.1%	-9.0%	-3.1%	10.2%	36.6%
Cc1ccc(-c2onc(C)c2C)cc1S(=O)(=O)NCc1ccco1	0.3%[59 µM]	.	-14.6%	-0.8%	-25.1%	9.5%
CC(C)OC(=O)c1ccc(NCc2cc(O)ccc2O)cc1	.	.	3.98µM*	-20.3%	.	39.8µM*
CCC1CCCCN1C(=O)COC(=O)c1cc(Br)ccc1Cl (stereo not given)	-5.5%	.	9.7%	7.0%	9.8%	51.3%
COc1cccc(/C=C/C(=O)c2ccc3c(c2)OCO3)c1OC	-2.4%[12.7 µM]	3.3%	-7.1%	-2.0%	5.8%	40.8%
Cc1cc(C)cc(-n2ccnc2SCC(=O)c2c(N)n(C3CC3)c(=O)[nH]c2=O)c1	2.51µM*	0.0%	-13.5%	-12.5%	5.1%	23.2%
COc1cccc(C(=O)N2c3nc(-c4ccco4)nn3C3(CCCCC3)[C@@H]3CCCC[C@@H]32)c1	17.8µM*	.	-24.2%	0.5%	?	21.8%
Cc1ccccc1-c1nc2c3c(-c4ccccc4)c(-c4ccccc4)oc3ncn2n1	6.5%[59 µM]	.	2.0%	0.4%	-0.1%	50.0%
CC(=O)Nc1nonc1-c1nnc(SCC(=O)Nc2ccc(C)cc2)n1-c1ccccc1	-3.6%[59 µM]	.	-2.0%	-10.4%	?	50.4%
O=[N+]([O-])c1ccc(N/N=C/c2sc(N3CCOCC3)nc2-c2ccccc2)c(S(=O)(=O)Nc2ccccc2Cl)c1	70.8µM*	-16.6%	-32.4%	-4.1%	?	-9.4%
O=C(c1ccc2c(c1)N(Cc1c(F)cccc1Cl)C(=O)c1ccccc1S2)N1CCOCC1	-26.6%[59 µM]	.	-33.0%	6.9%	.	5.1%
S=C(Nc1ccc2nccnc2c1)N1CCOCC1	44.7µM*	?	-12.0%	-13.8%	-27.6%	18.9%
SMILES	G9a inh	L3MBTL1 inh	JMJD2A Tudor	GLS inhibitor	BAZ2B inh	HP1b binding inh
CC(=O)N1CCc2cc(C(=O)CN3CCN(c4cccc(Cl)c4)CC3)ccc21	22.4µM*	-5.3%	-25.9%	0.8%	-11.7%	21.4%
CCOc1ccc2nc(NC(=O)Nc3ccccc3)sc2c1	-19.6%[59 µM]	.	-22.1%	-2.7%	0.6%	35.5%
CN(C)c1ccc(/C=N/n2cnn(Cc3ccccc3Cl)c2=S)cc1	4.47µM*	-25.4%	-21.5%	3.9%	?	?
CN(C)CCCN(C(=O)c1ccc2c(c1)CCCC2)c1nc2cc3c(cc2s1)OCO3	.	.	?	6.4%	?	-12.7%
Cc1ccc(NC(=O)N(Cc2c[nH]c3ccccc23)C2CCCCCC2)cc1C	-34.0%[59 µM]	.	?	23.8%	.	-1.3%
CCN(CC)c1ccc(C(=O)NCc2ccc3c(c2)CCN3C(=O)c2ccc(F)cc2)cc1	-28.6%[59 µM]	.	-19.3%	6.9%	-18.8%	29.3%
CCN1C2=C(C(=O)CCC2)C(c2ccc(O)cc2)C2=C1CCCC2=O	20µM*	6.0%	-1.5%	44.8%	4.9%	27.0%
Cc1ccnc(NC(=O)C2CC(=O)N(c3ccc4c(c3)OCCO4)C2)c1 (stereo not given)	18.8%	.	-14.1%	0.8%	79.4µM*	13.9%
NS(=O)(=O)c1ccc(CCNC(=S)NC2CCCCC2)cc1	8.8%	-1.1%	-15.9%	-9.8%	-5.8%	7.2%
CCOC(=O)c1ccc(S(=O)(=O)N2CCN(CC(O)COc3ccc(C#N)cc3)CC2)cc1 (stereo not given)	35.5µM*	.	20µM*	7.8%	56.2µM*	-29.6%
CN(C)c1ccc(C(CNS(=O)(=O)c2ccc(F)cc2)N2CCc3ccccc32)cc1 (stereo not given)	14.1µM*	.	20µM*	2.5%	10µM*	?
Cc1cn(C)c(CC(=O)NCc2ccc(F)cc2)c1C(=O)O	16.1%[59 µM]	.	-0.3%	0.6%	-3.7%	31.0%
CCC(C)n1c(NC(=O)c2ccccc2)c(C#N)c2nc3ccccc3nc21 (stereo not given)	59.7%	6.31µM*	10.6%	4.1%	13.4%	91.2%
CCCCSCCCNC(=O)C1CCN(Cc2nc(-c3ccc(CC)cc3)oc2C)CC1	-33.5%[59 µM]	.	?	-6.8%	-17.7%	-7.5%
COCCN(C(=O)CSc1nc2ccccc2c(=O)n1CC(C)C)c1c(N)n(Cc2ccccc2)c(=O)[nH]c1=O	?	.	-11.7%	-1.8%	-11.0%	36.3%
